Measured values as given in PubChem BioAssay AID686964 (The Scripps Research Institute Molecular Screening Center, 2013).
Where “and” joins values, the source holds several entries; their conditions need not be identical. Equal entries are not always repeated. Out of some 370,000 compounds screened, about 1,100 (0.3%) were called active. Shown is part of a subset that was picked to be rich in actives. Values without a mark were called inactive. Rule as the data show it: active = inhibition above about 13%; inactive = the rest.

target: Methyl-CpG-binding domain protein 2 (Homo sapiens) (UniProt Q9UBB5); assay: inhibitors of MBD2 binding to methylated DNA, primary screen, biochemical, TR-FRET, DNA-binding domain, human (AID 686964); settings: MBD2 binding to methylated oligonucleotide, at 4.4 µM, active compounds read high
Sequence (Q9UBB5 whole entry, looked up, the tested form may be a part): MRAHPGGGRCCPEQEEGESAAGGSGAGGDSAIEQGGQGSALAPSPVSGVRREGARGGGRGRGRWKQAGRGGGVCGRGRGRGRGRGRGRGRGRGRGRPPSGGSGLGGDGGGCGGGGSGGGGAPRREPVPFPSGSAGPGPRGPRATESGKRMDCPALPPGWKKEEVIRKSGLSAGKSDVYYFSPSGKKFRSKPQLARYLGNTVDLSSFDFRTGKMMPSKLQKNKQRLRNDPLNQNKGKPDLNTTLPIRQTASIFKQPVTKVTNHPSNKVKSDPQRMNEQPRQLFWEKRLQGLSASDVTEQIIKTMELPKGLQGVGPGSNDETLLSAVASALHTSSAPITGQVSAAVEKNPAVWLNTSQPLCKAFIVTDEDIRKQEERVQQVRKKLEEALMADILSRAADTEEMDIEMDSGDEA

Structure (SMILES) | inhibition
CCn1c(=O)n2n(c1=O)[C@@]1(C=C3CCCC[C@H]32)N=C(NC(=O)c2ccccc2)N(Cc2ccccc2)[C@H]1Cc1ccccc1 | -2.62%
Cc1ccc(-c2nc3c(Cl)cc(C(F)(F)F)cn3c2Cc2cccc(Cl)c2)cc1 | -2.87%
CCOc1ccc(NC(=O)c2cc(C)nc3ccccc23)cc1 | 16.2% (active)
Cn1cnnc1Sc1ccc(CN2CCN(C3CCCC3)C(CCO)C2)o1 (stereo unspecified) | -4.49%
c1nc(COc2nsnc2N2CCOCC2)cs1 | -0.47%
CN[C@H]1C[C@H]2c3cc(N4CCOCC4)ccc3CCN2C[C@H]1[C@H](C)O | -5.62%
COc1cc(/C=C/C(=O)n2cnc3ccccc32)cc(OC)c1OC | -1.66%
Cc1cc(Cl)ccc1N1C(=O)CC(SCCC(=O)O)C1=O (stereo unspecified) | 2.13%
O=C(CNC(=O)OCc1ccccc1)NC1CCCCNC1=O (stereo unspecified) | 0.98%
COc1ccc(-c2ccc(CCC(=O)O)n2-c2ccc(O)cc2)cc1 | -0.88%
Cc1ccc(S(=O)(=O)NCCSC(C)(C)C)cc1 | 0.35%
CC(C)C(=O)N1CCC2(CC1)Oc1ccc(F)cc1C(=O)C21CC(c2ccccc2)=NO1 (stereo unspecified) | -4.91%
COC(=O)c1cccc(NC(=O)c2cccc(N3C(=O)CCC3=O)c2)c1 | 13.4% (active)
CCCNc1ncnc2sc(C)c(C)c12 | 1.28%
CN1C(c2ccc(F)cc2)=CS/C1=C(/C#N)c1nnc2n1-c1ccccc1SC2 | -4.62%
O=C(O)Cn1cnc2c(NCc3ccccc3)ncnc21 | -3.02%
O=C1CCC2(CCC(c3ccc(Cl)cc3)CC2)N1CCO (stereo unspecified) | -0.8%
O=P(c1cccs1)(c1cccs1)c1cccs1 | 0.79%
Cc1ccc(-c2ccnc3nc(Sc4ncc(C(F)(F)F)cc4Cl)nn23)cc1 | 14.8% (active)
CC1CCCCC1NC(=O)c1cn(C)c2ccc(S(=O)(=O)N3CCOCC3)cc2c1=O (stereo unspecified) | 0.43%
Cc1ccc(Cn2cc(CN3[C@@H](C)COc4cc(Br)ccc4S3(=O)=O)nn2)cc1 | -5.2%
Cc1cc(C)c2nc3nc(C)cc(C)c3c(N)c2c1 | 19.4% (active)

Structure (SMILES) | inhibition
CCOC(=O)NC(C(F)(F)F)(C(F)(F)F)P(=O)(c1ccccc1)c1ccccc1 | -1.87%
CCCCCCCCN1C(=O)[C@@H](CC(=O)N2CCN(C(=O)OCC)CC2)C[C@@]2(C(=O)OC)C1=C[C@H](C1CCCC1)O[C@@H]2C | -0.47%
CC(C)CC(COCc1ccc(Cl)cc1)N1CCN(C(=O)c2ccc(C(F)(F)F)cc2)CCC1=O (stereo unspecified) | 4.33%
CC(C)C(C#CC1CC1)N(Cc1ccc2c(c1)OCO2)C(N)=NC(=O)/C=C/c1cccc(C(F)(F)F)c1 (stereo unspecified) | -0.7%
O=S(=O)(NCC1CCCO1)c1cnc(Cl)c(Cl)c1 (stereo unspecified) | 4.2%
O=S(=O)(c1ccccc1)N1CCC(c2ccccc2)CC1 | 0.43%
O=C(CCl)NC1CCCCN(Cc2cccc(C(F)(F)F)c2)C1=O (stereo unspecified) | 3.06%
CCOC(=O)C1CCN(C(=O)C(C)(C)NC(=O)Nc2ccc(F)c(F)c2)CC1 | -0.53%
NC(=O)c1ncn([C@@H]2O[C@H](C(=O)O)[C@@H](O)[C@H]2O)n1 | 2.1%
CCOC(=O)c1c(C)[nH]c(C(=O)NCCN2CCOCC2)c1C | 4.74%
COc1ccc(-c2nnc(SCC(=O)c3ccc4c(c3)OCCO4)o2)cc1 | -3.62%
O=C(Nc1cc(Cl)cc(Cl)c1)OCCN1CCCC12CCC(c1ccccc1)CC2 (stereo unspecified) | -4.82%
CCOC(=O)c1ccn(-c2nc(-c3ccco3)cc(C(F)(F)F)n2)n1 | 1.89%
CCOC(=O)C1C(=O)NCC1c1ccccc1 (stereo unspecified) | -0.38%
COc1ccc(COC[C@H](CC(C)C)N2CCN(C(=O)c3cccc(C(F)(F)F)c3)CCC2=O)cc1 | 13.4% (active)
Cc1ccc(C(=O)Nc2ccc3c(c2)OCO3)cc1S(=O)(=O)N1CCCCC1 | 13.4% (active)
CCC(=O)Nc1cccc(C2=NOC3(C2)C[C@@H](C(N)=O)N(C(=O)c2cc([N+](=O)[O-])cc([N+](=O)[O-])c2C)C3)c1 (stereo partly specified) | -0.08%
CCC(=O)Nc1ccc2c(c1)C(=O)N(C)[C@@H]1CC[C@@H](CC(=O)NCCc3ccccc3)O[C@H]1CO2 | -1.77%
CC1CCCCC12NC(=O)N(CC(=O)Nc1ccc(S(=O)(=O)Nc3ncccn3)cc1)C2=O (stereo unspecified) | 5.36%
COc1ccc(CNC(=O)C2CCC(CNc3c(N4CCOCC4)c(=O)c3=O)CC2)cc1 (stereo unspecified) | -0.13% and -5.05%
Cc1cccc(CN2CCN(C3CN(Cc4cn(Cc5cc(C)cc(C)c5)nn4)S(=O)(=O)C3)CC2)c1 (stereo unspecified) | 17.4% (active)
COc1cccc(/C=C2\CC3(OC(C)=O)CCCN2C3)c1 (stereo unspecified) | 1.18%

Structure (SMILES) | inhibition
CCC[C@H]1C(=O)CC[C@@]23CCCN2C(=O)CCC[C@@H]13 | -0.46%
CCCCCCCCN1C(=O)[C@@H](CC(=O)NCc2ccccc2)C[C@@]2(C(=O)OC)C1=C[C@H](C(C)(C)C)O[C@@H]2C | 3.75%
Cc1c(CC(=O)N2CCN(C(=O)C3COc4ccccc4O3)CC2)c(=O)oc2c(O)c(O)ccc12 (stereo unspecified) | 13.6% (active)
Cc1ccc(Cc2cnc(N)s2)o1 | 19.8% (active)
CCOC(=O)c1sc(NC(=O)CCN2CCOCC2)c(C(=O)OCC)c1C | 28.4% (active)
Cc1cc(C)c2nc(-c3cccnc3)cc(C(=O)Nc3ccc(S(=O)(=O)Nc4onc(C)c4C)cc3)c2c1 | -1.74%
CCOC(=O)N1CCN(C(=O)C[C@H]2C[C@@]3(C(=O)OC)C(=C[C@H](C4CCCC4)O[C@@H]3C)N(Cc3ccccc3)C2=O)CC1 | -8.2%
COC(=O)[C@]12C[C@H](CC(=O)NCc3ccccc3)C(=O)N(CCc3ccc(OC)c(OC)c3)C1=C[C@H](C(C)(C)C)O[C@@H]2C | 1.88%
COC(=O)c1cccc(C(=O)N2CCCC(Nc3ccc4c(c3)OCCO4)C2)c1 (stereo unspecified) | 4.97%
CC(=O)c1ccccc1NC(=O)COC(=O)C1COc2ccccc2O1 (stereo unspecified) | 28.3% (active)
COC(=O)C1=C(C)N(Cc2ccccc2C(F)(F)F)C(=NCc2ccc(C(F)(F)F)cc2)NC1c1ccc(F)cc1 (stereo unspecified) | 2.2%
O=C(c1ccc(F)cc1)c1c[nH]c(C(=O)NCc2cccnc2)c1 | 4.31%
CCOc1ncccc1C(=O)Nc1ccc(S(=O)(=O)Nc2nc(C)cc(C)n2)cc1 | -2.5%
CCOc1ccc(N(CC(=O)NCCOc2ccccc2OC)S(=O)(=O)c2ccccc2)cc1 | 15.1% (active)
C=C(C)C#CC(Cc1ccccc1)NCC1CC1 (stereo unspecified) | -0.24%
COC(=O)CC1CCc2cc(C)cc(C(CC(C)C)NC(=O)[C@H](CC(C)C)NC(=O)OCc3ccccc3)c2O1 (stereo partly specified) | 4.23%
Brc1ccc(-c2n(-c3ccccn3)c3ccccc3[n+]2-c2ccccn2)cc1 | 27.6% (active)
COC(=O)Cc1ccc(OC2(C)CCN(Cc3ccc4c(c3)OCCO4)C2)cc1 (stereo unspecified) | 5.04%
COCCn1c(CN2CCC(Cc3ccccc3)CC2)nc2c1c(=O)n(C)c(=O)n2C | 4.97%
CNC(=O)C[C@H]1C(=O)N(Cc2ccccc2)C[C@@H]1CSC | 3.38%
CCC(CC)C(C(=O)NC1CCCC1)N1CCN(c2cc(C)nc3ccccc23)CC1 (stereo unspecified) | -3.59%
O=C(CSc1nncn1-c1cccnc1)N1CCOCC1 | 2.16%

Structure (SMILES) | inhibition
Cc1ccc(C)c(NC(=O)c2ccc(OC(=O)c3ccco3)cc2)c1 | 19.6% (active)
COc1ccc(-c2cc(=O)oc3cc(OCC(=O)N(C)C4CCS(=O)(=O)C4)ccc23)cc1 (stereo unspecified) | 2.11%
CC(C)CSc1nnc(-c2cccnc2)n1Cc1ccccc1 | -2.93%
CN(C)CCNC(=O)c1ccc(Cl)c2cc3ccccc3nc12 | 51.2% (active)
CN1[C@H](Cc2ccccc2)COc2cccc(N3CCSCC3)c2S1(=O)=O | 3.96%
O=C1CC[C@@]23CCCN2C(=O)CCC[C@H]3[C@H]1Cc1ccccc1 | 1.8%
CCOc1ccc(S(=O)(=O)N2CCC(c3ccccc3)CC2)cc1C(=O)O | 22.6% (active)
COc1ccc(-n2c(C)cc(C(=O)CSc3nnc(-c4cccs4)o3)c2C)cc1 | 15.1% (active)
CCOC(=O)CNC(=O)/C=C/c1c(Cl)cccc1Cl | -5.98%
COC(CNC(=O)[C@H](Cc1ccccc1)NC1(C(=O)NC2CCCCC2)CCCCC1)OC | 6.86%
CN(C)CCNC(=O)Cc1ccc([N+](=O)[O-])cc1 | -0.79%
CC(C)(C)NC(=O)C(c1cccnc1)N(C(=O)c1cnco1)c1ccc(C(C)(C)C)cc1 (stereo unspecified) | 2.09%
CC(=O)c1ccc(OCC(=O)N(C)C2CCS(=O)(=O)C2)cc1 (stereo unspecified) | 1.21%
CCOC(=O)N1CCN(C(=O)C[C@@H]2C(=O)N(CCc3ccc(Cl)cc3)C3=CCCC[C@]32C(=O)OCC)CC1 | -2%
O=C(NCCCc1ccccc1)[C@H](Cc1ccccc1)NC1(C(=O)NCCc2c[nH]c3ccccc23)CCC1 | -4.2%
COC(=O)c1ccc2nc(-c3cccc(Br)c3)c(Cc3ccc(OC)cc3C)n2c1 | 14.9% (active)
COC(=O)CNc1nc(Cl)nc(N2CCC(C)CC2)n1 | 2.21%
COc1ccc(Cn2cc(COC(=O)N(C)Cc3ccccc3)nn2)cc1 | 1.89%
CCOc1ccccc1CN1CCN(C2CCC2)CC1CCO (stereo unspecified) | -1.77%
CCCn1c(SCC(=O)Nc2c(C)cccc2C)nnc1C(C)C | 6.66%
